Bioassay records (PubChem BioAssay)
Only some compounds are listed: those with a hit (about 8% of all), similar ones and a draw of the others.
SW480 rerep: DNA re-replication induction in SW480 cells. SW480 DNA re-replication, Hoechst DNA content imaging, 48 h. Potency, µM (highest dose often 46.1 µM), inactives show top-dose re-replication activation, actives largely listed as activators. 340,000 compounds, 1.8% hits. AID 624297; also: % of control where 0% means no effect; nearly all actives have a fitted effect of over 55% in size
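DNA re-replication was detected as more nuclei of elevated Hoechst intensity after 48 hr exposure to compound (23 nL pinned per well of 250 cells).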
KB-V1 cytotox: kills drug-selected multidrug resistant KB-V1 cells; Potency, µM (series often up to 46.1 µM), most hits filed as cytotoxic; 400,000 compounds, 3.4% hits; AID 1347076; KB-V1 MDR cells viability, CellTiter-Glo, 72 h; also: % is scaled to controls: 0 for no effect and ±100 for the full control effect; nearly all actives have a fitted effect of over 60% in size
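Readout: CellTiter-Glo luminescence, 10 min after addition. Cells: KB-V1 MDR subline, 72 h at 37 degrees C with compound. Analysis: corrected, normalized data fitted to concentration-effect curves.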
HT1080-NT tox: kills 2HG-producing HT-1080-NT fibrosarcoma cells; 360,000 compounds, 1.6% hits; Potency, µM (top dose mostly 46.1 µM), without a hit: at the top dose activity, negative = less viability, most hits filed as cytotoxic; HT-1080-NT fibrosarcoma viability, CellTiter-Glo ATP luminescence, 48 h;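 also: NT is the 2HG producing partner of a matched IDH1 knockdown line; 0% = DMSO-treated cells and -100% = media-only wells without cells; nearly all actives have a fitted effect of over 55% in size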
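Toxicity toward the 2HG-producing NT line was scored as %Activity, normalised to DMSO and no-cell wells, from CellTiter-Glo luminescence after 48 hours' treatment.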
KB-3-1 tox: kills parental KB-3-1 adenocarcinoma cells | KB-3-1 viability, CellTiter-Glo ATP luminescence, 72 h | Potency, µM (titrated, usually from 46.1 µM), usual class: cytotoxic | 400,000 compounds, 1.4% hits | AID 1347075; also: % is scaled to controls: 0 for no effect and ±100 for the full control effect; nearly all actives have a fitted effect of over 60% in size
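Cytotoxicity in the drug-sensitive parental line KB-3-1 was scored as loss of CellTiter-Glo luminescence following 72 h incubation with compound. Values come from curve fitting of normalized concentration-response data.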
HT1080 IDH1KD tx: kills HT-1080 cells with IDH1 knockdown; HT-1080 IDH1 knockdown viability, ATP luminescence, 48 h; Potency, µM (highest dose often 46.1 µM), for inactives: top-dose activity, negative = toxicity, hits mostly cytotoxic; 360,000 compounds, 2% hits;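 also: 0% = DMSO wells and -100% = cell-free medium wells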
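Cytotoxicity counter-line: IDH1KD HT-1080, 48 h, CellTiter-Glo. Curves classed by r2, magnitude and activity.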
MCF10A rerep: inducers of DNA re-replication in MCF 10A breast cells. MCF 10A DNA re-replication, Hoechst nuclear intensity, 48 h. Potency, µM (top dose mostly 46.1 µM), inactives show at the highest dose activity, positive = re-replication, actives largely listed as activators. 350,000 compounds, 2.9% hits. AID 624296; also: % of control where 0% means no effect; nearly all actives have a fitted effect of over 50% in size
Active calls of the source: *; i = inactive; ? = inconclusive; . = not tested or not shown; [ ] = another dose, or the depositor's remark. Calls follow the shape of the dose curve; as a rule, active = well fitted curve in the direction sought with a large enough effect; inconclusive = small, poorly fitted or top-dose-only effect, or another doubt; inactive = no such curve, though single readings can be large; an effect the other way counts as inactive or inconclusive. Potency is read from the fitted curve at half-maximal effect.

SMILES	SW480 rerep	KB-V1 cytotox	HT1080-NT tox	KB-3-1 tox	HT1080 IDH1KD tx	MCF10A rerep
CCOc1ccccc1NC(=O)Cn1nnc2sc3c(c2c1=O)CCC(C(C)(C)C)C3 (stereo not drawn)	.	i	.	i	.	.
Fc1ccc(NC(=S)NC2CCN(Cc3ccccc3)CC2)cc1	-2%	i	-3%	i	-1%	17%
C=CCn1c(CCNC(=O)c2cccs2)nnc1SCC(=O)c1ccc(Br)cc1	?	21µM*	-20%	i	?	1%
CN1c2ccccc2-c2nc(SCC(=O)Nc3ccccc3)ncc2S1(=O)=O	.	?	.	i	.	.
COc1cc(OC)c(OC)cc1CNCCCSc1nnnn1C	.	?	.	i	.	.
Cc1cc(N2CCOCC2)nc2ccc(NC(=S)N3CCCCC3C)cc12 (stereo not drawn)	18µM*	i	?	i	?	15µM*
CCOC(=O)CN1C=C(c2ccc3ccccc3n2)C(C[N+](=O)[O-])c2ccccc21 (stereo not drawn)	?	i	-1%	i	-2%	16µM*
O=[N+]([O-])c1cnc2ccccc2c1	-139%	i	2%	i	-4%	-2%
CCN(CC)S(=O)(=O)c1ccc2c(c1)N(CC(=O)Nc1cccc(C)c1C)C(=O)C1CCCN21 (stereo not drawn)	.	i	.	i	.	.
O=C(Nc1ccc2ccccc2c1)Nc1nnc(-c2ccccn2)s1	.	i	.	?	.	.
O=C(N/N=C\c1ccc(Sc2ccccn2)o1)c1cccc(Br)c1	6%	23µM*	-11%	i	2%	?
COc1cc(/C=C(\C#N)c2nc3ccc(C)cc3[nH]2)ccc1OCc1ccc(C)cc1	.	i	.	i	.	.
O=C(CSc1nnc(-c2cccs2)n1-c1cccc(Cl)c1)c1cccc2c1OCCO2	2%	8.2µM*	16%	i	7%	4%
Cc1ccc(N(Cc2cccs2)C(=O)C(C)Oc2ccc(Cl)c(C)c2)cc1 (stereo not drawn)	.	i	.	?	.	.
COc1ccc(C2c3ccc4ccccc4c3Oc3ncn(Cc4ccco4)c(=N)c32)cc1OC (stereo not drawn)	?	?	21µM*	?	21µM*	?
COc1ccccc1NC(=O)CSc1oc(-c2ccccc2)nc1S(=O)(=O)c1ccc(C)cc1	.	i	.	i	.	.
CCC(=O)Oc1ccc2c(=O)c(-c3ccc4ccccc4n3)c(CC)oc2c1C	-5%	13µM*	21%	i	?	-7%
COC(=O)c1c(C)[nH]c(C(=O)CN2C(=O)C3CC=CCC3C2=O)c1C (stereo not drawn)	2%	21µM*	-3%	i	-6%	14%
Cc1cccc(OCC(=O)Nc2ccc(OCc3cc(=O)n4cc(C)ccc4n3)cc2)c1	.	?	.	i	.	.
COC(=O)c1c(S(N)(=O)=O)c2ccccc2n1C	2%	i	-2%	i	-4%	1%
Cc1cc(C)c2cc(C#N)c(N3CCCN(C(=O)c4cnccn4)CC3)nc2c1	2%	?	2%	i	1%	21µM*
COc1cc(C(=O)NC2CCN(C)CC2)ccc1Nc1ncc2c(n1)N(C1CCCCC1)CCC(=O)N2C	1.5µM*	i	?	?	4.6µM*	0.65µM*
Cn1c(=O)c2c(-c3ccc(Br)cc3)n(Cc3ccc(F)cc3)cc2n(C)c1=O	.	i	.	i	.	.
Nc1ccn(Cc2cccc(F)c2)n1	-2%	i	2%	i	7%	4%
Cc1ccc(Oc2nc3ccccn3c(=O)c2/C=C(\C#N)C(=O)NC2CCS(=O)(=O)C2)cc1 (stereo not drawn)	?	i	-2%	i	-1%	8.2µM*
